# In PubChem BioAssay (EPA / NIEHS):
# Results filed as inconclusive are left out. The source made the active and inactive calls. Rule for the calls, unless noted: active = hit-call score of the fitted dose curve at least 0.9, where 1 is the maximum; inconclusive = response in the unintended direction; inactive = score below 0.9.
# Tests used:
# [1] = target: human Peroxisome Proliferator-activated Receptor alpha (PPARa), PPARA (gene 5465) (UniProt Q07869); test: ATG_PPARa_TRANS: Attagene TRANS-FACTORIAL HepG2 Assay for human Peroxisome Proliferator-activated Receptor alpha (PPARa) (AID 2283001)
# How it was run: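 Exposure: 24 h, transiently transfected HepG2 cells. Endpoint: GAL4-UAS reporter mRNA, RT-PCR with capillary electrophoresis fluorescence. Baseline: DMSO; increases fitted.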
# [2] = read-out: Intercellular Adhesion Molecule 1 (ICAM1), ICAM1 (gene 3383); test: BSK_3C_ICAM1: BioMAP Diversity Plus: 3C Assay for Intercellular Adhesion Molecule 1 (ICAM1) Biomarker Activity (AID 2283003; active = hit-call score of the fitted dose curve at least 0.9, where 1 is the maximum; inactive = score below 0.9); conditions: primary human endothelial cells (HUVEC); actives raise or lower the signal
# How it was run: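 Using DMSO as baseline, bidirectional curve fitting was applied to ICAM-1 ELISA signals from HUVEC in the 3C system, measured 24 h after compound addition.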
# [3] = BSK_3C_Proliferation: Cell Proliferation Assessment in the BioMAP Diversity Plus: 3C Assay (AID 2283006; active = hit-call score of the fitted dose curve at least 0.9, where 1 is the maximum; inactive = score below 0.9;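 for AC50: potency may reflect either rise or fall in cell number versus DMSO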); conditions: primary human endothelial cells (HUVEC)
# How it was run: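 Measured here: sulforhodamine B (0.1%) staining of TCA-fixed sub-confluent umbilical vein endothelial cultures 48 h post-dosing, absorbance 560 nm. DMSO served as negative control and baseline; both signal gain and loss were modelled.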
# [4] = target: Peroxisome proliferator-activated receptor gamma (Homo sapiens) (UniProt P37231); test: ATG_PPARg_TRANS: Attagene TRANS-FACTORIAL HepG2 Assay for human Peroxisome Proliferator-activated Receptor-gamma (PPARg) (AID 2283007)
# How it was run: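 Human hepatoma HepG2, transient MRTU transfection, 24 h treatment. mRNA reporter signal by RT-PCR plus capillary electrophoresis, fluorescence detection; fitted for increase over DMSO negative control.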
# [5] = target: Nuclear receptor subfamily 1 group I member 2 (Homo sapiens) (UniProt O75469); test: ATG_PXR_TRANS: Attagene TRANS-FACTORIAL HepG2 Assay for human Pregnane X Receptor (PXR) (AID 2283008)
# How it was run: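 HepG2 transfected (FuGene 6) with GAL4-UAS reporter units + PXR-Gal4 chimera; dosed 24 h. Total RNA → oligo(dT) RT → PCR → 6-FAM primer extension → HpaI cut → CE. Gain-of-signal vs DMSO.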
# [6] = target: human Peroxisome Proliferator-activated Receptor delta (PPARd), PPARD (gene 5467) (UniProt Q03181); test: ATG_PPARd_TRANS: Attagene TRANS-FACTORIAL HepG2 Assay for human Peroxisome Proliferator-activated Receptor delta (PPARd) (AID 2283002)
# How it was run: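 Measured quantity: GAL4-UAS reporter transcript induction in HepG2 after 24 h chemical dosing, with NR-Gal4 chimeras supplied by transient transfection. Detection by RT-PCR and capillary electrophoresis; upward fit against DMSO.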
# [7] = target: human Retinoic Acid Receptor beta (RARb), RARB (gene 5915) (UniProt P10826); test: ATG_RARb_TRANS: Attagene TRANS-FACTORIAL HepG2 Assay for human Retinoic Acid Receptor beta (AID 2283004)
# How it was run: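 Induction of reporter mRNA from a chimeric RARb-Gal4 construct was measured by RT-PCR, FAM labelling, HpaI digestion and capillary electrophoresis. Measurements followed 24 h compound treatment of transiently transfected human HepG2 liver cells, with DMSO as baseline.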
# [8] = target: Retinoic acid receptor alpha (Homo sapiens) (UniProt P10276); test: ATG_RARa_TRANS: Attagene TRANS-FACTORIAL HepG2 Assay for human Retinoic Acid Receptor alpha (RARa) (AID 2283005)
# How it was run: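 HepG2 cells transiently transfected with multiple reporter units expressing chimeric RARα-GAL4 fusion, with GAL4-UAS-driven reporters. After 24 h compound exposure, reporter mRNA induction quantified by RT-PCR and capillary electrophoresis with fluorescent labeling; gain-of-signal fitted relative to DMSO control.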
# [9] = target: human Retinoic Acid Receptor gamma (RARg), RARG (gene 5916) (UniProt P13631); test: ATG_RARg_TRANS: Attagene TRANS-FACTORIAL HepG2 Assay for human Retinoic Acid Receptor gamma (RARg) (AID 2283009)
# How it was run: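 Gain-of-signal relative to DMSO is reported from fluorescent capillary electrophoresis of RT-PCR reporter products. These came from HepG2 cells expressing transfected RARg-GAL4 chimeras with UAS reporters, harvested 24 h after dosing.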
# [10] = target: human RAR-related Orphan Receptor beta (RORb), RORB (gene 6096) (UniProt Q92753); test: ATG_RORb_TRANS: Attagene TRANS-FACTORIAL HepG2 Assay for human RAR-related Orphan Receptor beta (RORb) (AID 2283010)
# How it was run: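 Multiplexed transcription-factor reporter assay: HepG2 cells transiently carrying NR-Gal4/GAL4-UAS constructs, 24 h treatment, mRNA quantified by RT-PCR plus capillary electrophoresis fluorescence; activity scored as induction over DMSO.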
# Nuclear receptor subfamily 1 group I member 2 (Homo sapiens), sequence (O75469 whole entry, looked up, the tested form may be a part): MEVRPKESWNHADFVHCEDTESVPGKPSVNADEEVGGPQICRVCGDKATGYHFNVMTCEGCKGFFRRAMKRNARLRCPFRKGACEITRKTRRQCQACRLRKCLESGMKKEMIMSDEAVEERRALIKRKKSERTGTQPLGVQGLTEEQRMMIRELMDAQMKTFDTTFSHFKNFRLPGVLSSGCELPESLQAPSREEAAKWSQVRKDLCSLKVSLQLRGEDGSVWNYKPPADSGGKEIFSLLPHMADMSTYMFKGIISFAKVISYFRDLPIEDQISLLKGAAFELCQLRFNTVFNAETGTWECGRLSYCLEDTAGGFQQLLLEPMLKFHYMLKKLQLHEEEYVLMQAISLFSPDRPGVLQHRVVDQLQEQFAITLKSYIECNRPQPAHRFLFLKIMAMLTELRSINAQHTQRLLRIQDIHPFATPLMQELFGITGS
# Retinoic acid receptor alpha (Homo sapiens), sequence (P10276 whole entry, looked up, the tested form may be a part): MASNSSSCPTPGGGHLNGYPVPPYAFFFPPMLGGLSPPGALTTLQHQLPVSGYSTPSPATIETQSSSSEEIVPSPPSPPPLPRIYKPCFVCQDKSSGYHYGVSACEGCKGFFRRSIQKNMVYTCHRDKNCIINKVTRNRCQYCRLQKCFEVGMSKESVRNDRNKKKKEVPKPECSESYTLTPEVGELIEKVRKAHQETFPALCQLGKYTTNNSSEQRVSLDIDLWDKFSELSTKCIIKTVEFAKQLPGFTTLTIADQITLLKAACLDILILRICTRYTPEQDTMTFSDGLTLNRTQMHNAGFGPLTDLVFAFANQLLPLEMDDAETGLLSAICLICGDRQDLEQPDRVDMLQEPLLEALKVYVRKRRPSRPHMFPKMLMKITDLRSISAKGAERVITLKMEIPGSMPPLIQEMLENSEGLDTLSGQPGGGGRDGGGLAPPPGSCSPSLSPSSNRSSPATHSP
# human Retinoic Acid Receptor gamma (RARg), RARG (gene 5916), sequence (P13631 whole entry, looked up, the tested form may be a part): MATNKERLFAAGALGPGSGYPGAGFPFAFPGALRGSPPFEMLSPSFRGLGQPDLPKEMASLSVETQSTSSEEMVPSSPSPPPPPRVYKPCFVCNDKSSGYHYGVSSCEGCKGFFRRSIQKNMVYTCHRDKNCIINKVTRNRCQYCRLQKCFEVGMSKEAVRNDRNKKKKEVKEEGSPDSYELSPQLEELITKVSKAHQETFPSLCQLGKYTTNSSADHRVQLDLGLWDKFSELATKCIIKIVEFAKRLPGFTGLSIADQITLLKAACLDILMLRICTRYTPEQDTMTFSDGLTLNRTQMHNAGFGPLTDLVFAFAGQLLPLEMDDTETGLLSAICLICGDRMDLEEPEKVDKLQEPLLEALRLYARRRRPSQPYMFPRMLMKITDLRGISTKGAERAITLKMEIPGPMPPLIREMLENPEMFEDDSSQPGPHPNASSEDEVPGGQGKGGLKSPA
# human RAR-related Orphan Receptor beta (RORb), RORB (gene 6096), sequence (Q92753 whole entry, looked up, the tested form may be a part): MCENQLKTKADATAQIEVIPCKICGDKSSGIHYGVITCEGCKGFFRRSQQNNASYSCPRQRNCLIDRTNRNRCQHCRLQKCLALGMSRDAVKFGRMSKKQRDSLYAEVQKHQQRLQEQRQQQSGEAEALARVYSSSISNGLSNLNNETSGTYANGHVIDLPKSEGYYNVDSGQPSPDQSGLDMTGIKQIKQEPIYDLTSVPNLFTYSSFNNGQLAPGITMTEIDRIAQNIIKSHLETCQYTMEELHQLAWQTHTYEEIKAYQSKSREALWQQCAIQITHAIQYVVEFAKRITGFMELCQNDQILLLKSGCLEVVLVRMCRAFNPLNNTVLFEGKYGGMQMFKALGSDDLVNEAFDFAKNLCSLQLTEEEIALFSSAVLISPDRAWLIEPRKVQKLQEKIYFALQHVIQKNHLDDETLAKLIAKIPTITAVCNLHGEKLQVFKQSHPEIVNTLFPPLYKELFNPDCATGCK
# Peroxisome proliferator-activated receptor gamma (Homo sapiens), sequence (P37231 whole entry, looked up): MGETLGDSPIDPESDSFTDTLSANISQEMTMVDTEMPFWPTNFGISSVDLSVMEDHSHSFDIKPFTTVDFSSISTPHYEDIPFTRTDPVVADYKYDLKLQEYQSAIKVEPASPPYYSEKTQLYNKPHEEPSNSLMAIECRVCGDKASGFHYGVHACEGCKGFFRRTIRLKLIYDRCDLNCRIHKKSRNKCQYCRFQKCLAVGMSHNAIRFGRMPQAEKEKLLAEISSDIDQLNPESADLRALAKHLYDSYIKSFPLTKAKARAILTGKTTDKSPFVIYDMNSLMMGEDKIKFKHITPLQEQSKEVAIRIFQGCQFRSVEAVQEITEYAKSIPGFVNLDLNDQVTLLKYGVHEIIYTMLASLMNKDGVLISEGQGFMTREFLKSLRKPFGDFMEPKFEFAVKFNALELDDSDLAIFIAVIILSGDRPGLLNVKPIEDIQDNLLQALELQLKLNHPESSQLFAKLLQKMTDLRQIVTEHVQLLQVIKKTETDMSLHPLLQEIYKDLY
# human Peroxisome Proliferator-activated Receptor alpha (PPARa), PPARA (gene 5465), sequence (Q07869 whole entry, looked up, the tested form may be a part): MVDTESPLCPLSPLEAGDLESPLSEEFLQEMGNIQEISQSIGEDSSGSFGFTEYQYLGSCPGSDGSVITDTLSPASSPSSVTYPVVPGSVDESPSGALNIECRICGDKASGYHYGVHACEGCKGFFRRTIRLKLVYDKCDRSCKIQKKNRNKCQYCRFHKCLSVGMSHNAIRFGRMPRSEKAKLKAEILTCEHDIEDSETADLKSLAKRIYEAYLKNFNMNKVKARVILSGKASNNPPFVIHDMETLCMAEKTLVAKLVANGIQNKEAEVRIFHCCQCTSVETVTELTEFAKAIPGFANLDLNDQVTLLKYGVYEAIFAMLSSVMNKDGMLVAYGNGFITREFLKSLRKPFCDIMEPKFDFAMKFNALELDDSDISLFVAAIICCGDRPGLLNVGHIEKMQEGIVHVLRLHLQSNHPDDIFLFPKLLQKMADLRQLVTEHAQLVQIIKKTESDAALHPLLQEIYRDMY
# human Peroxisome Proliferator-activated Receptor delta (PPARd), PPARD (gene 5467), sequence (Q03181 whole entry, looked up, the tested form may be a part): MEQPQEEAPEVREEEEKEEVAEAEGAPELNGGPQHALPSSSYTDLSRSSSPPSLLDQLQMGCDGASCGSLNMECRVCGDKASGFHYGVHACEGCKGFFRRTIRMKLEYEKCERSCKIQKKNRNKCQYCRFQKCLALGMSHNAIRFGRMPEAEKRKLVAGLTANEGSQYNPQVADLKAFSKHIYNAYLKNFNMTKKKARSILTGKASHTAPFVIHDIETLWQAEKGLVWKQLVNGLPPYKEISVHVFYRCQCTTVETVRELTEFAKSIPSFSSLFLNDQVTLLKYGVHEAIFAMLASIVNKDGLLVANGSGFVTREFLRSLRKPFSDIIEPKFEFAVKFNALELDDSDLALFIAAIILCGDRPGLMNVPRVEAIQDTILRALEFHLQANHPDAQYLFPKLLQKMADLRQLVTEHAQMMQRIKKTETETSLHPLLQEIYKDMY
# human Retinoic Acid Receptor beta (RARb), RARB (gene 5915), sequence (P10826 whole entry, looked up, the tested form may be a part): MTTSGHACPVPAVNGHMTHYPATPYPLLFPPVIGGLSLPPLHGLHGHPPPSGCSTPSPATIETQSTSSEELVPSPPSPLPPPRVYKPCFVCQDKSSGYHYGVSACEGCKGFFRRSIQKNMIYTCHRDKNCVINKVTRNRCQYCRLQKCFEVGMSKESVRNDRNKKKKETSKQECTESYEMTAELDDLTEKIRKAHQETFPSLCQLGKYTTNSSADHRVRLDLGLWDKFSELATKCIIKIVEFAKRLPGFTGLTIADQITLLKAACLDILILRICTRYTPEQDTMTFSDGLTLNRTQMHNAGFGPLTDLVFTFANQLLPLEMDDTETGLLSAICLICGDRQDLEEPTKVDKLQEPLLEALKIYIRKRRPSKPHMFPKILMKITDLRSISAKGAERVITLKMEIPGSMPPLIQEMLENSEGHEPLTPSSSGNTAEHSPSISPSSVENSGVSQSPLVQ
structure (smiles),measurement,setting,value
Oc1ccccc1Cl,outcome,[1],inactive
same,outcome,[2],inactive
same,outcome,[3],inactive
same,outcome,[4],inactive
same,outcome,[5],inactive
c1ccc(N=Nc2ccccc2)cc1,outcome,[1],inactive
same,outcome,[2],inactive
same,outcome,[3],inactive
same,AC50,[4],43 µM (active)
same,outcome,[5],inactive
N#CC(Br)(Br)C(N)=O,outcome,[6],inactive
same,outcome,[2],inactive
same,outcome,[7],inactive
same,outcome,[8],inactive
same,outcome,[3],inactive
same,outcome,[5],inactive
same,outcome,[9],inactive
same,outcome,[10],inactive
Clc1ccc(C(c2ccc(Cl)cc2)C(Cl)Cl)cc1,outcome,[1],inactive
same,AC50,[2],37.9 µM (active)
same,AC50,[3],15.3 µM (active)
same,AC50,[5],7.96 µM (active)
CC(C)COC(=O)c1ccccc1C(=O)OCC(C)C,outcome,[1],inactive
same,outcome,[2],inactive
same,AC50,[3],28.6 µM (active)
Oc1ccc2ccc3cccc4ccc1c2c34,outcome,[6],inactive
same,AC50,[2],31.8 µM (active)
same,outcome,[7],inactive
same,AC50,[3],24.6 µM (active)
same,AC50,[5],33.4 µM (active)
same,outcome,[9],inactive
Clc1ccc(Cl)c(Cl)c1,outcome,[6],inactive
same,outcome,[2],inactive
same,outcome,[8],inactive
same,outcome,[3],inactive
same,outcome,[4],inactive
CCC(C)c1ccc(O)cc1 (stereo not drawn),outcome,[1],inactive
same,outcome,[2],inactive
same,outcome,[3],inactive
same,outcome,[5],inactive
Clc1ccccc1Cl,outcome,[1],inactive
same,outcome,[2],inactive
same,outcome,[3],inactive
Cc1cccc(N)c1N,outcome,[1],inactive
same,outcome,[2],inactive
same,outcome,[7],inactive
same,outcome,[8],inactive
same,outcome,[3],inactive
same,outcome,[5],inactive
same,outcome,[9],inactive
CS(=O)(=O)NC(=O)c1cc(Oc2ccc(C(F)(F)F)cc2Cl)ccc1[N+](=O)[O-],outcome,[1],inactive
same,outcome,[2],inactive
same,outcome,[7],inactive
same,outcome,[8],inactive
same,outcome,[3],inactive
same,AC50,[5],7.65 µM (active)
same,outcome,[9],inactive
CCCCCCCCn1sccc1=O,outcome,[1],inactive
same,AC50,[2],11.7 µM (active)
same,AC50,[3],0.796 µM (active)
same,AC50,[5],10.7 µM (active)
CC(O)CCO (stereo not drawn),outcome,[6],inactive
same,outcome,[2],inactive
same,outcome,[7],inactive
same,outcome,[8],inactive
same,outcome,[3],inactive
same,AC50,[5],24.1 µM (active)
same,outcome,[9],inactive
c1ccc(C2CO2)cc1 (stereo not drawn),outcome,[1],inactive
same,outcome,[2],inactive
same,outcome,[3],inactive
CN(C)c1ccccc1,outcome,[1],inactive
same,outcome,[2],inactive
same,outcome,[3],inactive
same,outcome,[10],inactive
CN(C)c1ccc(C(=O)c2ccc(N(C)C)cc2)cc1,outcome,[1],inactive
same,outcome,[2],inactive
same,AC50,[3],1.68 µM (active)
same,outcome,[5],inactive
CCOC(=O)[C@]1(c2ccccc2)Oc2ccccc2[C@@H]1N,outcome,[1],inactive
same,outcome,[2],inactive
same,outcome,[7],inactive
same,outcome,[8],inactive
same,AC50,[3],30.9 µM (active)
same,AC50,[5],11 µM (active)
same,outcome,[9],inactive
Cc1ccc(N)cc1,outcome,[1],inactive
same,outcome,[2],inactive
same,outcome,[3],inactive
same,outcome,[10],inactive
OCCOCCO,outcome,[6],inactive
same,outcome,[2],inactive
same,outcome,[7],inactive
same,outcome,[3],inactive
O=C(N[C@H](c1ccccc1)[C@@H]1CN2CCC1CC2)c1c(Cl)ccc(C(F)(F)F)c1Cl,outcome,[6],inactive
same,outcome,[2],inactive
same,AC50,[3],29.7 µM (active)
same,AC50,[5],0.226 µM (active)
OCCCBr,outcome,[6],inactive
same,outcome,[2],inactive
same,outcome,[3],inactive
same,outcome,[5],inactive
CCN(CC)N=O,outcome,[6],inactive
same,outcome,[2],inactive
same,outcome,[3],inactive
Brc1ccc(Oc2ccccc2)cc1,outcome,[2],inactive
same,outcome,[3],inactive
same,outcome,[4],inactive
same,outcome,[5],inactive
ClC1=C(Cl)C2(Cl)C3C(Cl)C=CC3C1(Cl)C2(Cl)Cl (stereo not drawn),outcome,[6],inactive
same,AC50,[2],30.2 µM (active)
same,AC50,[3],7.84 µM (active)
same,outcome,[4],inactive
same,outcome,[5],inactive
same,outcome,[9],inactive
CNC(=O)Oc1cccc2c1OC(C)(C)C2,outcome,[6],inactive
same,outcome,[2],inactive
same,outcome,[3],inactive
same,outcome,[5],inactive
same,outcome,[10],inactive
CCCSC(=O)N(CCC)CCC,outcome,[6],inactive
same,outcome,[2],inactive
same,outcome,[3],inactive
same,outcome,[5],inactive
N#CC(Br)Br,outcome,[6],inactive
same,outcome,[2],inactive
same,outcome,[3],inactive
same,outcome,[5],inactive
CC(C)N(Cc1ccccc1)C(=O)C(C)(C)C,outcome,[2],inactive
same,outcome,[7],inactive
same,outcome,[3],inactive
same,AC50,[5],0.556 µM (active)
CC(C)(C)C(O)(CCc1ccc(Cl)cc1)Cn1cncn1 (stereo not drawn),outcome,[6],inactive
same,outcome,[2],inactive
same,outcome,[3],inactive
same,AC50,[5],0.977 µM (active)
same,outcome,[9],inactive
ClCCOCCCl,outcome,[6],inactive
same,outcome,[2],inactive
same,outcome,[3],inactive
same,outcome,[5],inactive
same,outcome,[9],inactive
COC(=O)c1ccccc1N,outcome,[6],inactive
same,outcome,[2],inactive
same,outcome,[3],inactive
same,outcome,[10],inactive
Cc1ccc(N=C=O)cc1N=C=O,outcome,[2],inactive
same,outcome,[7],inactive
same,outcome,[8],inactive
same,AC50,[3],13.9 µM (active)
same,outcome,[9],inactive
[Cl-].[Cl-].[Hg+2],outcome,[2],inactive
same,AC50,[3],32.6 µM (active)
same,outcome,[5],inactive
same,outcome,[10],inactive
O=P(OCCCl)(OCCCl)OCCCl,outcome,[2],inactive
same,outcome,[7],inactive
same,outcome,[8],inactive
same,outcome,[3],inactive
same,outcome,[5],inactive
same,outcome,[9],inactive
[O-][Cl+]O,outcome,[2],inactive
same,outcome,[3],inactive
same,outcome,[5],inactive
Clc1ccc(C(c2ccc(Cl)cc2)C(Cl)(Cl)Cl)cc1,outcome,[6],inactive
same,AC50,[2],34.7 µM (active)
same,AC50,[3],20.1 µM (active)
CCC[CH2][Sn]([Cl])([CH2]CCC)[CH2]CCC,outcome,[6],inactive
same,AC50,[2],0.148 µM (active)
same,AC50,[3],0.148 µM (active)
same,AC50,[5],0.927 µM (active)
O=C(Nc1ccccc1)c1ccccc1I,outcome,[6],inactive
same,outcome,[2],inactive
same,outcome,[3],inactive
same,AC50,[4],17.8 µM (active)
same,AC50,[5],10.6 µM (active)
same,outcome,[10],inactive
CC(C)(C)OOC(C)(C)CCC(C)(C)OOC(C)(C)C,outcome,[2],inactive
same,AC50,[7],24.7 µM (active)
same,outcome,[3],inactive
same,outcome,[5],inactive
C1=Cc2cccc3cccc1c23,outcome,[6],inactive
same,outcome,[2],inactive
same,outcome,[8],inactive
same,outcome,[3],inactive
same,outcome,[5],inactive
same,outcome,[9],inactive
CCCCCCCCCCCCCN1CC(C)OC(C)C1 (stereo not drawn),outcome,[6],inactive
same,outcome,[2],inactive
same,AC50,[3],14.5 µM (active)
same,AC50,[5],26.2 µM (active)
same,outcome,[9],inactive
CCCCC(CC)COC(=O)c1ccc(C(=O)OCC(CC)CCCC)c(C(=O)OCC(CC)CCCC)c1 (stereo not drawn),outcome,[2],inactive
same,outcome,[7],inactive
same,outcome,[3],inactive
same,outcome,[5],inactive
same,outcome,[10],inactive
Cn1cc(-c2ccccc2)c(=O)c(-c2cccc(C(F)(F)F)c2)c1,outcome,[6],inactive
same,outcome,[2],inactive
same,outcome,[3],inactive
same,outcome,[4],inactive
same,AC50,[5],4.04 µM (active)
[As]#[In],outcome,[2],inactive
same,outcome,[7],inactive
same,outcome,[8],inactive
same,outcome,[3],inactive
same,outcome,[9],inactive
same,outcome,[10],inactive
CCN(CC)CCO,outcome,[6],inactive
same,outcome,[2],inactive
same,outcome,[3],inactive
C[N+](C)(C)CC1CO1 (stereo not drawn),outcome,[2],inactive
same,outcome,[3],inactive
same,outcome,[10],inactive
Cc1ccc([N+](=O)[O-])cc1,outcome,[6],inactive
same,outcome,[2],inactive
same,outcome,[3],inactive
same,outcome,[5],inactive
